Experiment in all cases: DAPPL (digital affinity profiling via proximity ligation, sequencing); 10 mM Tris-HCl pH 7.5, 50 mM NaCl, 1 mM DTT, 4% glycerol, room temperature, 30 min; GST-TFs on glutathione beads, 16-mer random dsDNA library, 0.1% formaldehyde crosslink after washing; high values mean tight binding
Assay [1] addresses T1, FEV (Homo sapiens, UniProt Q99581 1-238).
T1 sequence: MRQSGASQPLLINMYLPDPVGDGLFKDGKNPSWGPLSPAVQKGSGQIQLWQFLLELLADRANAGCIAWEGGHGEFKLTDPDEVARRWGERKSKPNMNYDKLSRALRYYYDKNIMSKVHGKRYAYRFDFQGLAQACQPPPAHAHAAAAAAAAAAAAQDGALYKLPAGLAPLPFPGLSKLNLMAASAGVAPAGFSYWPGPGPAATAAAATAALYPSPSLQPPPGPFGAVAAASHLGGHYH
As to conditions: protein: recombinant; tags: N-terminal GST; dsDNA, one strand shown. In short, it runs like this: (§1)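 After expression in yeast as GST fusions, human transcription factors were bound to glutathione beads, DNA-barcoded and mixed with a tag-only sample. The pools were incubated with 200 nmole of a 16-mer random double-stranded DNA library in Tris/NaCl/DTT/glycerol buffer (30 min, room temperature), washed and crosslinked with 0.1% formaldehyde. Proximity ligation with BsaI/T4 ligase ran for 1 h at 37 °C, before PCR amplification and sequencing on an Illumina NextSeq500. Binding signal is a hexamer's read frequency for a factor divided by its frequency for the tag-only sample.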

Assay [2] addresses ETV5 (Homo sapiens, UniProt P41161 1-510). Particulars: protein: recombinant; tags: N-terminal GST; dsDNA, one strand shown. In a few lines: as §1
Assay [3] has as its target HSF1 (Homo sapiens, UniProt Q00613 1-529). Particulars: protein: recombinant; tags: N-terminal GST; chain copies: 3; dsDNA, one strand shown. In a few lines: as §1
In assay [4] the target is T2, SPIC (Homo sapiens, UniProt Q8N5J4 1-248).
T2 sequence: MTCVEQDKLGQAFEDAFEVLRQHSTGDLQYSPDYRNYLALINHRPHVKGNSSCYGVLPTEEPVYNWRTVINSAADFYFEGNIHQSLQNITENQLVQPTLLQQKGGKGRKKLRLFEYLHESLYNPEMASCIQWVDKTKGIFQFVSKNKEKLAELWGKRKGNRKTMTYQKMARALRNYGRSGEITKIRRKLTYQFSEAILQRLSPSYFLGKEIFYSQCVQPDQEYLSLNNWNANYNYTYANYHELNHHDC
As to conditions: protein: recombinant; tags: N-terminal GST; dsDNA, one strand shown. In short, it runs like this:
as §1

Assay [5] addresses ELF4 (Homo sapiens, UniProt Q99607 1-663). As to conditions: protein: recombinant; tags: N-terminal GST; dsDNA, one strand shown. In short, it runs like this: as §1
Assay [6] deals with T3, ELK4 (Homo sapiens, UniProt P28324-2 1-405).
T3 sequence: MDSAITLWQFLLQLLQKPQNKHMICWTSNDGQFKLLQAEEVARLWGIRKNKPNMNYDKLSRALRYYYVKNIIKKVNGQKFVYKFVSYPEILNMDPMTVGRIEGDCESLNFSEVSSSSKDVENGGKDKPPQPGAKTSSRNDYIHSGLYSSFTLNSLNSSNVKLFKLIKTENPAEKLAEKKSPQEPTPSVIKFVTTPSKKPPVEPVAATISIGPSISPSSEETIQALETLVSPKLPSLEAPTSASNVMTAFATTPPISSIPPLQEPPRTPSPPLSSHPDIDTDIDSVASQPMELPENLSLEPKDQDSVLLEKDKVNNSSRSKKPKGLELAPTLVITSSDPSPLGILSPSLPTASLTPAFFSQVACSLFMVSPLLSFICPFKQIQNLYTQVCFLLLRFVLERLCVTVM
As to conditions: protein: recombinant; tags: N-terminal GST; dsDNA, one strand shown. In a few lines:
as §1

Assay [7] addresses T4, ETV2 (Homo sapiens, UniProt O00321 1-342).
T4 sequence: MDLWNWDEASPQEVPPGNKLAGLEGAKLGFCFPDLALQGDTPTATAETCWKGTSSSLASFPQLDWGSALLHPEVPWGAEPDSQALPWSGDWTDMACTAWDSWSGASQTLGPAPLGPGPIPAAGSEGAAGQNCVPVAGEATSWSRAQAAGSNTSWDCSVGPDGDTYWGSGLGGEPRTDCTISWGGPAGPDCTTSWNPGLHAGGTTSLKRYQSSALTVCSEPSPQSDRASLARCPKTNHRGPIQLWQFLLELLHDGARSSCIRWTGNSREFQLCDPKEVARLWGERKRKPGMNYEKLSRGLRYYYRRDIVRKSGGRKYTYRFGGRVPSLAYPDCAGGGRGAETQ
As to conditions: protein: recombinant; tags: N-terminal GST; dsDNA, one strand shown. In a few lines:
as §1

Assay [8] addresses T5, ELF3 (Homo sapiens, UniProt P78545 1-371).
T5 sequence: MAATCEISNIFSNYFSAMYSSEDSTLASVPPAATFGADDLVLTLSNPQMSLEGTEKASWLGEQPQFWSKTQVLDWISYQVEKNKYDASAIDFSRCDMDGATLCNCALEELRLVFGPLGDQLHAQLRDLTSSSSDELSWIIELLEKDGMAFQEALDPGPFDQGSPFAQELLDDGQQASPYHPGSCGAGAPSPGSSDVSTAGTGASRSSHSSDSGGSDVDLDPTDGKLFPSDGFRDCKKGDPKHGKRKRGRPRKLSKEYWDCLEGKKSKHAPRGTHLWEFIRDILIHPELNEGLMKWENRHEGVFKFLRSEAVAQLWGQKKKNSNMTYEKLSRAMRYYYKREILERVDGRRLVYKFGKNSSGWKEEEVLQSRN
Particulars: protein: recombinant; tags: N-terminal GST; dsDNA, one strand shown. In short, it runs like this:
as §1

Assay [9] deals with CRX (Homo sapiens, UniProt O43186 1-299). As to conditions: protein: recombinant; tags: N-terminal GST; dsDNA, one strand shown. In short, it runs like this: as §1
In assay [10] the target is ETV1 (Homo sapiens, UniProt P50549 1-477). Particulars: protein: recombinant; tags: N-terminal GST; dsDNA, one strand shown. In a few lines: as §1
For assay [11], the target named is T6, ERF (Homo sapiens, UniProt P50548 1-548).
T6 sequence: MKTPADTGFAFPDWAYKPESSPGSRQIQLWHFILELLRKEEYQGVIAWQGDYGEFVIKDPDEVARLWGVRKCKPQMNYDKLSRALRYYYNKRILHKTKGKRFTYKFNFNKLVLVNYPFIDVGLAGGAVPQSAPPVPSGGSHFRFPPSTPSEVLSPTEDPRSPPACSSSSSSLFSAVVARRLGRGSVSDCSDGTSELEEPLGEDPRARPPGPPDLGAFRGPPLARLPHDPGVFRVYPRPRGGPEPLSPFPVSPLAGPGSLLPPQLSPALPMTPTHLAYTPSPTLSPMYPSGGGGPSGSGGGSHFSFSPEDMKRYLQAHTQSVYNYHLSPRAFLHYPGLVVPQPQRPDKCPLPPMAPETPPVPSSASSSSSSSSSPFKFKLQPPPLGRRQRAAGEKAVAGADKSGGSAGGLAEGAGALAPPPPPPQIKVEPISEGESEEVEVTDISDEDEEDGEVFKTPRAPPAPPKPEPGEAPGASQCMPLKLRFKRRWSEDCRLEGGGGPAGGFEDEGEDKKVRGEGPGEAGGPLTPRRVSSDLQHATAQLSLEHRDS
As to conditions: protein: recombinant; tags: N-terminal GST; dsDNA, one strand shown. In short, it runs like this: as §1

For assay [12], the target named is T7, ETV3L (Homo sapiens, UniProt Q6ZN32 1-361).
T7 sequence: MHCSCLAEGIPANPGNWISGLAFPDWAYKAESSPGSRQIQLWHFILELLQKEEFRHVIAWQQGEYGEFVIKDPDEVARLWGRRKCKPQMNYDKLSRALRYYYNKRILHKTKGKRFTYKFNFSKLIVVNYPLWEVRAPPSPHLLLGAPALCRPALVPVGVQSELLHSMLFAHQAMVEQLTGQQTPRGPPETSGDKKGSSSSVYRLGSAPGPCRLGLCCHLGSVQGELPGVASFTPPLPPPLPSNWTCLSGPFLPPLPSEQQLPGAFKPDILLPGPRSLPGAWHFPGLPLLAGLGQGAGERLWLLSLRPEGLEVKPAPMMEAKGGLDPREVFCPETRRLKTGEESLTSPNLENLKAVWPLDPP
As to conditions: protein: recombinant; tags: N-terminal GST; dsDNA, one strand shown. In short, it runs like this: as §1

Assay [13] addresses T8, ETS2 (Homo sapiens, UniProt P15036 1-469).
T8 sequence: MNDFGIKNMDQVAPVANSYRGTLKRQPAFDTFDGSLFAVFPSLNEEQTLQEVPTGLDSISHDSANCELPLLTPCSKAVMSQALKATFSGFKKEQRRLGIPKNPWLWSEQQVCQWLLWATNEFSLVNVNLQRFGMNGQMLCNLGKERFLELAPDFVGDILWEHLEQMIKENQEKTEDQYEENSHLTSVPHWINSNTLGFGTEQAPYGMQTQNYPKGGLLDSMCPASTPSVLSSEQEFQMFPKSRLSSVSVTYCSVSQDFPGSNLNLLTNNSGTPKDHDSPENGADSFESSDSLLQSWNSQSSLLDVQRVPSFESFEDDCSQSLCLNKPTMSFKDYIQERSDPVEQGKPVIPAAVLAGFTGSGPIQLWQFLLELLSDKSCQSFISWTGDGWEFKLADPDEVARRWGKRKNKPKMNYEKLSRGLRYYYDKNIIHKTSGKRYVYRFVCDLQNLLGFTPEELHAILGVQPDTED
Particulars: protein: recombinant; tags: N-terminal GST; dsDNA, one strand shown. In a few lines:
as §1

Assay [14] deals with T9, SPDEF (Homo sapiens, UniProt O95238 1-335).
T9 sequence: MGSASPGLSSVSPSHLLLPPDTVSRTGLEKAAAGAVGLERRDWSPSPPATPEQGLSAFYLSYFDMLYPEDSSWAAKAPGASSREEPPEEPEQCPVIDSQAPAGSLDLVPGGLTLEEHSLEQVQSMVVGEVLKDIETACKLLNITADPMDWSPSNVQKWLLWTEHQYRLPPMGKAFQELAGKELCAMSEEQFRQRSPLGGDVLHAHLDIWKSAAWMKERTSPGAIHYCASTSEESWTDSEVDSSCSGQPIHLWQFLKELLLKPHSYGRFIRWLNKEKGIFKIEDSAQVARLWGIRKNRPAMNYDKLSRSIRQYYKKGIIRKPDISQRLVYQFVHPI
As to conditions: protein: recombinant; tags: N-terminal GST; dsDNA, one strand shown. In short, it runs like this:
as §1

For assay [15], the target named is T10, ETV7 (Homo sapiens, UniProt Q9Y603 1-341).
T10 sequence: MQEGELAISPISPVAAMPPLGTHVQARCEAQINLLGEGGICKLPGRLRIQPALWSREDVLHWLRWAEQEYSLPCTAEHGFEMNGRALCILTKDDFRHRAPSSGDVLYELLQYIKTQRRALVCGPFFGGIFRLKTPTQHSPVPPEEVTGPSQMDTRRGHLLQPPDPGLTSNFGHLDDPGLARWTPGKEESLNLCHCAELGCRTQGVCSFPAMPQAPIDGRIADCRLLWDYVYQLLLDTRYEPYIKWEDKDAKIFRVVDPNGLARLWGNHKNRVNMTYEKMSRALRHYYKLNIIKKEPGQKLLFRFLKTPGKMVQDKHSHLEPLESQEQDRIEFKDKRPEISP
Particulars: protein: recombinant; tags: N-terminal GST; dsDNA, one strand shown. In a few lines: as §1

For assay [16], the target named is T11, ELF5 (Homo sapiens, UniProt Q9UKW6-2 1-255).
T11 sequence: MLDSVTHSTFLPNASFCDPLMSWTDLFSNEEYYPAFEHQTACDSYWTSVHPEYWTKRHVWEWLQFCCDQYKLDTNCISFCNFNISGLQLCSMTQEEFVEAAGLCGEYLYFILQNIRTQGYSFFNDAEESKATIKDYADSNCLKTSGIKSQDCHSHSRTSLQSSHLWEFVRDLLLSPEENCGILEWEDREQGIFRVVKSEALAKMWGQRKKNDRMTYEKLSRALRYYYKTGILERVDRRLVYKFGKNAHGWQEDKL
Particulars: protein: recombinant; tags: N-terminal GST; dsDNA, one strand shown. In a few lines: as §1

Assay [17] has as its target T12, ETV3 (Homo sapiens, UniProt P41162-2 1-143).
T12 sequence: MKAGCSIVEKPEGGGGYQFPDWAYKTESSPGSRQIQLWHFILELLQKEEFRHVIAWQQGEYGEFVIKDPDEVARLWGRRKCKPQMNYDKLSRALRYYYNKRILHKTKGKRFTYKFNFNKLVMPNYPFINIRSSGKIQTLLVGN
Particulars: protein: recombinant; tags: N-terminal GST; dsDNA, one strand shown. In a few lines:
as §1

Assay [18] deals with ETV6 (Homo sapiens, UniProt P41212 1-452). Particulars: protein: recombinant; tags: N-terminal GST; dsDNA, one strand shown. In short, it runs like this: as §1

One sequence from article PMC7862700, “An all-to-all approach to the identification of sequence-specific readers for epigenetic DNA modifications on cytosine” can be followed below.

Sequence of HSF1 (Q00613 whole entry): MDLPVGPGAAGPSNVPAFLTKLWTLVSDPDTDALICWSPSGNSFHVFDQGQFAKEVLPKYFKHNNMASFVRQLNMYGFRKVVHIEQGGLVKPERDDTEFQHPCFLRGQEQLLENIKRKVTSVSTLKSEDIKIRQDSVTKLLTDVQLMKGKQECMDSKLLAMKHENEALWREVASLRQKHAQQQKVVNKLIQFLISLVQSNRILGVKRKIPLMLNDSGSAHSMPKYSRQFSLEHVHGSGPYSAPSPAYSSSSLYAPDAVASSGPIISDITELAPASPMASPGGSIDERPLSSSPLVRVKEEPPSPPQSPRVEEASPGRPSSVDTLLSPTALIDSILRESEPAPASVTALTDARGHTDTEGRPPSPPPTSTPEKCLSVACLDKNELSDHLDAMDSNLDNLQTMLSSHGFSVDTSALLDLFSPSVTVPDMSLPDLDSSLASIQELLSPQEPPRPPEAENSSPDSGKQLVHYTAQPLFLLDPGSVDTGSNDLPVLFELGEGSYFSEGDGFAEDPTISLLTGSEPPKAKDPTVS
Sequence of ETV5 (P41161 whole entry): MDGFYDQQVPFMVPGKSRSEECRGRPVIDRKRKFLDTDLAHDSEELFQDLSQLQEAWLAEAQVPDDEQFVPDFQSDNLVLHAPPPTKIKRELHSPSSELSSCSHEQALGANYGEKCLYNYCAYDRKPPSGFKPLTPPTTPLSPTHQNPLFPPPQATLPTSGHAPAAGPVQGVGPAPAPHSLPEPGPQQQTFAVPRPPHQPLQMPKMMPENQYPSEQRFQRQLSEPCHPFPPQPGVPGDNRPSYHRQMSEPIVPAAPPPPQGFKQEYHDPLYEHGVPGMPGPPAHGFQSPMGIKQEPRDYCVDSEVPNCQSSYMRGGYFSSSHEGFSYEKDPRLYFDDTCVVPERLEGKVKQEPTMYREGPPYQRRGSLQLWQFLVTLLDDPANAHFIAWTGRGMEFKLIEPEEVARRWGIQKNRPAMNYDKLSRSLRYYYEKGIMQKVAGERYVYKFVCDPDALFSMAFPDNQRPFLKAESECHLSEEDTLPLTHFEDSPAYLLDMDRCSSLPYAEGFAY
Sequence of ELF4 (Q99607 whole entry): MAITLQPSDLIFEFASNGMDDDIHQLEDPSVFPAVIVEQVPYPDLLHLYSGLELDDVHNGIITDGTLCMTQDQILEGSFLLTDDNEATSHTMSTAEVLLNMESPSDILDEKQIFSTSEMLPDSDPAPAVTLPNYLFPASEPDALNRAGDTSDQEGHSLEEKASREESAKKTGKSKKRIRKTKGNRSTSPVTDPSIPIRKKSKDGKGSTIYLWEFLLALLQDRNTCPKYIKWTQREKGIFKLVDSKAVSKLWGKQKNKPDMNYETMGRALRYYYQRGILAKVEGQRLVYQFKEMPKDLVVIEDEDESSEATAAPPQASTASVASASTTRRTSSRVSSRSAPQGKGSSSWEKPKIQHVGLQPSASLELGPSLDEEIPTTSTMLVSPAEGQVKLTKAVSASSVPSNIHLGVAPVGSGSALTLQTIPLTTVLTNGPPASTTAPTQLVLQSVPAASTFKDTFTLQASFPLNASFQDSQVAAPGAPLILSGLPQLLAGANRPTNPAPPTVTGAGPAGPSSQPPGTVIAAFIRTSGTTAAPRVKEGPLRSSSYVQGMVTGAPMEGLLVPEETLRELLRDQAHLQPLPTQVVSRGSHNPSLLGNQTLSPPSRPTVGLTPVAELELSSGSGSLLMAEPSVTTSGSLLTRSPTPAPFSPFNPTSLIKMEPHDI
Sequence of CRX (O43186 whole entry): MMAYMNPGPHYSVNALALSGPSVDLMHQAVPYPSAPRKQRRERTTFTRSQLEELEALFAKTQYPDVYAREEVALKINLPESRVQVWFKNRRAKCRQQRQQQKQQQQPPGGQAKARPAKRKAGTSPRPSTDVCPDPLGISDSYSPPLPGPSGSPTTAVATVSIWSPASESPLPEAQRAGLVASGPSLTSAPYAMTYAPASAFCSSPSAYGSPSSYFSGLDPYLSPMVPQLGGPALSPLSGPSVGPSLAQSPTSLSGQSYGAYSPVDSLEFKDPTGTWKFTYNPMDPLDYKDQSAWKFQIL
Sequence of ETV1 (P50549 whole entry): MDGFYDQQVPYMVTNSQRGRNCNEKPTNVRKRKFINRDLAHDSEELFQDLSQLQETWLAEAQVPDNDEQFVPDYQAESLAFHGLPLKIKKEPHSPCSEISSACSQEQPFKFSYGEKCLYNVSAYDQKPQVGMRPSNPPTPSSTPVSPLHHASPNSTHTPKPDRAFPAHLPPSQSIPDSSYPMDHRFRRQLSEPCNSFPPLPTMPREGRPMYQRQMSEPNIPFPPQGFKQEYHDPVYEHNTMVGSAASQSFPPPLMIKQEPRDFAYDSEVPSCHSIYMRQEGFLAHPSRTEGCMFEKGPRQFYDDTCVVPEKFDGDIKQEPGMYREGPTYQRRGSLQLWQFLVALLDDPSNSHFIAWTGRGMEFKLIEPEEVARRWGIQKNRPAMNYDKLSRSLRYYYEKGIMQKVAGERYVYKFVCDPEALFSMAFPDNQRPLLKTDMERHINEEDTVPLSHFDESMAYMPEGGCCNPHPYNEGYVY
Sequence of ETV6 (P41212 whole entry): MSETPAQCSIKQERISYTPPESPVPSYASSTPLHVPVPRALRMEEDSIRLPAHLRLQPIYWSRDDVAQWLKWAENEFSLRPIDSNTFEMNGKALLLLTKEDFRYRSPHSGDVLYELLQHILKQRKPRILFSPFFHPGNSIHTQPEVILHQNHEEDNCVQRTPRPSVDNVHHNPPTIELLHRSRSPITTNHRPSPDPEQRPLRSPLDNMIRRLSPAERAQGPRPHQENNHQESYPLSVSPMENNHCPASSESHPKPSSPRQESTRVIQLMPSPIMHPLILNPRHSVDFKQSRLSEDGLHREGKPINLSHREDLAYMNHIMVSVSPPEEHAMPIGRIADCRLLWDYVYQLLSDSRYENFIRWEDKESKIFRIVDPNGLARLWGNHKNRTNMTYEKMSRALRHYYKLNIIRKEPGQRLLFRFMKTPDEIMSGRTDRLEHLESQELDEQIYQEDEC

For the sequence CCCGAA, the binding signal is 1.37 fold enrichment (6-mer frequency, TF over GST control) in assay [1]; 1.36 fold enrichment (6-mer frequency, TF over GST control) in assay [2]; 2.56 fold enrichment (6-mer frequency, TF over GST control) in assay [3]; 1.45 fold enrichment (6-mer frequency, TF over GST control) in assay [4]; 1.37 fold enrichment (6-mer frequency, TF over GST control) in assay [5]; 1.34 fold enrichment (6-mer frequency, TF over GST control) in [6]. Further, the binding signal in assay [7] is 1.29 fold enrichment (6-mer frequency, TF over GST control); in assay [8], 1.47 fold enrichment (6-mer frequency, TF over GST control); in assay [9], 1.61 fold enrichment (6-mer frequency, TF over GST control); in assay [10] it was 1.29 fold enrichment (6-mer frequency, TF over GST control); in assay [11], 1.48 fold enrichment (6-mer frequency, TF over GST control); in [12], 1.35 fold enrichment (6-mer frequency, TF over GST control). Further, the binding signal in assay [13] was 1.37 fold enrichment (6-mer frequency, TF over GST control); in [14] it was 1.31 fold enrichment (6-mer frequency, TF over GST control); in assay [15] it was 1.26 fold enrichment (6-mer frequency, TF over GST control); in [16], 1.32 fold enrichment (6-mer frequency, TF over GST control); in assay [17] it was 1.33 fold enrichment (6-mer frequency, TF over GST control); in assay [18], 1.36 fold enrichment (6-mer frequency, TF over GST control).
